Results published in paper PMC7862700, “An all-to-all approach to the identification of sequence-specific readers for epigenetic DNA modifications on cytosine”.

What was measured:
Test in all cases: DAPPL (digital affinity profiling via proximity ligation, sequencing); 10 mM Tris-HCl pH 7.5, 50 mM NaCl, 1 mM DTT, 4% glycerol, room temperature, 30 min; GST-TFs on glutathione beads, 16-mer random dsDNA library, 0.1% formaldehyde crosslink after washing; high values mean tight binding
FEV = molecular target: T1, FEV (Homo sapiens, UniProt Q99581 1-238); details: protein: recombinant; tags: N-terminal GST; dsDNA, one strand shown
T1 sequence: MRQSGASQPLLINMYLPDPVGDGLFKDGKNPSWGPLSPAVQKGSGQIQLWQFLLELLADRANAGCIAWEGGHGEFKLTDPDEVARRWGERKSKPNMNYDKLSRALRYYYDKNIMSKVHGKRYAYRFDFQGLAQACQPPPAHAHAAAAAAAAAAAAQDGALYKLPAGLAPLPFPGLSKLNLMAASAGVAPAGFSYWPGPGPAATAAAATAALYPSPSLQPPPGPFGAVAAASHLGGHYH
Method in brief: (§1)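 Binding signal is each hexamer's read frequency for a factor divided by its frequency in the tag-only sample. The factors were GST-fused human transcription factors from yeast, captured on glutathione beads, DNA-barcoded and pooled with that sample. Pools were incubated with 200 nmole of a random double-stranded 16-mer DNA library in Tris/NaCl/DTT/glycerol buffer at room temperature for 30 min, then washed, crosslinked with 0.1% formaldehyde, proximity-ligated with BsaI/T4 ligase (1 h, 37 °C), PCR-amplified and sequenced on an Illumina NextSeq500.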

ETV5 = ETV5 (Homo sapiens, UniProt P41161 1-510); details: protein: recombinant; tags: N-terminal GST; dsDNA, one strand shown
Method in brief: as §1

HSF1 = HSF1 (Homo sapiens, UniProt Q00613 1-529); details: protein: recombinant; tags: N-terminal GST; chain copies: 3; dsDNA, one strand shown
Method in brief: as §1

SPIC = molecular target: T2, SPIC (Homo sapiens, UniProt Q8N5J4 1-248); details: protein: recombinant; tags: N-terminal GST; dsDNA, one strand shown
T2 sequence: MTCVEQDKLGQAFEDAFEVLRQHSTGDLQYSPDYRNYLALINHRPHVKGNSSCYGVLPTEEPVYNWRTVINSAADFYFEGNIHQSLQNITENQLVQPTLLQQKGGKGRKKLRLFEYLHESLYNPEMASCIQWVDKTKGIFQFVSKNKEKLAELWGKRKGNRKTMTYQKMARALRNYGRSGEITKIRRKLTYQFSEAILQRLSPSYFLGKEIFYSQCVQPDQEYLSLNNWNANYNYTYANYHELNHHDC
Method in brief: as §1

ELF4 = ELF4 (Homo sapiens, UniProt Q99607 1-663); details: protein: recombinant; tags: N-terminal GST; dsDNA, one strand shown
Method in brief: as §1

ELK4 = molecular target: T3, ELK4 (Homo sapiens, UniProt P28324-2 1-405); details: protein: recombinant; tags: N-terminal GST; dsDNA, one strand shown
T3 sequence: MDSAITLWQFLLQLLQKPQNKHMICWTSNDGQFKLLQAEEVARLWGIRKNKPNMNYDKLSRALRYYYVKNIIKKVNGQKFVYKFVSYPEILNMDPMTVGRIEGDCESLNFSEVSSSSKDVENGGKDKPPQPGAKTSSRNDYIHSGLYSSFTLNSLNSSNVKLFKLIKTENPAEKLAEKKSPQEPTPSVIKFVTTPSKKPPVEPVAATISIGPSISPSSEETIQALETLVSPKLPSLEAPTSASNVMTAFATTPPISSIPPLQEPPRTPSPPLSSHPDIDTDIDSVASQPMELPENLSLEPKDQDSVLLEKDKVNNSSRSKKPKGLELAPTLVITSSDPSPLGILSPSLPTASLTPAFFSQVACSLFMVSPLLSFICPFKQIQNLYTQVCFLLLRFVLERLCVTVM
Method in brief: as §1

ETV2 = molecular target: T4, ETV2 (Homo sapiens, UniProt O00321 1-342); details: protein: recombinant; tags: N-terminal GST; dsDNA, one strand shown
T4 sequence: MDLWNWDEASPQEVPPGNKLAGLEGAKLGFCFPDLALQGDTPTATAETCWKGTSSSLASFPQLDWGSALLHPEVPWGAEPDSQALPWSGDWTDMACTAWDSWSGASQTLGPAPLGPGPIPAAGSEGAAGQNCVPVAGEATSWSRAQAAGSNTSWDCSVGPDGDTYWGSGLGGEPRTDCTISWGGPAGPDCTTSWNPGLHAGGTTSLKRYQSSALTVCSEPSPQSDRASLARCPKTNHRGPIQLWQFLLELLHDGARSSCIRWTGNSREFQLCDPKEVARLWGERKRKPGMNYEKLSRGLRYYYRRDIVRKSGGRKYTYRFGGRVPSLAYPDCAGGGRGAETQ
Method in brief: as §1

CRX = CRX (Homo sapiens, UniProt O43186 1-299); details: protein: recombinant; tags: N-terminal GST; dsDNA, one strand shown
Method in brief: as §1

ETV1 = ETV1 (Homo sapiens, UniProt P50549 1-477); details: protein: recombinant; tags: N-terminal GST; dsDNA, one strand shown
Method in brief: as §1

ERF = molecular target: T5, ERF (Homo sapiens, UniProt P50548 1-548); details: protein: recombinant; tags: N-terminal GST; dsDNA, one strand shown
T5 sequence: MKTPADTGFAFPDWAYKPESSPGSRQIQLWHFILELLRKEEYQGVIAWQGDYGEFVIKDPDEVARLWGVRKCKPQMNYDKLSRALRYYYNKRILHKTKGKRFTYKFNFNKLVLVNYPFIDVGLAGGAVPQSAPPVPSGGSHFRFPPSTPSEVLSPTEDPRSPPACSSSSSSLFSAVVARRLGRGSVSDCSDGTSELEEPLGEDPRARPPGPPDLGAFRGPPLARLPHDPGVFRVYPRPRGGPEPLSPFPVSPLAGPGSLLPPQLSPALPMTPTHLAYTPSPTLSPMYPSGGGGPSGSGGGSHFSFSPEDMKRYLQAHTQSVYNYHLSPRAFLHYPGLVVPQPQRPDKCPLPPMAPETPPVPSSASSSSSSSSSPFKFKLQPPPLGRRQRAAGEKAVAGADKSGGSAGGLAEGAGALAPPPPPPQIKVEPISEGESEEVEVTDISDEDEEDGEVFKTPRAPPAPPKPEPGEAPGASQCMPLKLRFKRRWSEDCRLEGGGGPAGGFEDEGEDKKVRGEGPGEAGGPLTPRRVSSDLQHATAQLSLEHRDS
Method in brief: as §1

ETV3L = molecular target: T6, ETV3L (Homo sapiens, UniProt Q6ZN32 1-361); details: protein: recombinant; tags: N-terminal GST; dsDNA, one strand shown
T6 sequence: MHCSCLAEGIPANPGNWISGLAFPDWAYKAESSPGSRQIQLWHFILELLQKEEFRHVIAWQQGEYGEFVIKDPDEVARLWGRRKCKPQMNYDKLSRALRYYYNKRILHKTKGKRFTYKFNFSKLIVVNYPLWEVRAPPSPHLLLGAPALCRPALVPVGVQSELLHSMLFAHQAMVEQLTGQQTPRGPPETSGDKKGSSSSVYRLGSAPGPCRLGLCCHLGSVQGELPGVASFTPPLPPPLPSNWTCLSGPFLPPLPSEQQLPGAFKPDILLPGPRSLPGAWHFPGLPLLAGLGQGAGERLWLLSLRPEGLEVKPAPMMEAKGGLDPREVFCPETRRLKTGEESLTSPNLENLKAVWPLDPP
Method in brief: as §1

ETS2 = molecular target: T7, ETS2 (Homo sapiens, UniProt P15036 1-469); details: protein: recombinant; tags: N-terminal GST; dsDNA, one strand shown
T7 sequence: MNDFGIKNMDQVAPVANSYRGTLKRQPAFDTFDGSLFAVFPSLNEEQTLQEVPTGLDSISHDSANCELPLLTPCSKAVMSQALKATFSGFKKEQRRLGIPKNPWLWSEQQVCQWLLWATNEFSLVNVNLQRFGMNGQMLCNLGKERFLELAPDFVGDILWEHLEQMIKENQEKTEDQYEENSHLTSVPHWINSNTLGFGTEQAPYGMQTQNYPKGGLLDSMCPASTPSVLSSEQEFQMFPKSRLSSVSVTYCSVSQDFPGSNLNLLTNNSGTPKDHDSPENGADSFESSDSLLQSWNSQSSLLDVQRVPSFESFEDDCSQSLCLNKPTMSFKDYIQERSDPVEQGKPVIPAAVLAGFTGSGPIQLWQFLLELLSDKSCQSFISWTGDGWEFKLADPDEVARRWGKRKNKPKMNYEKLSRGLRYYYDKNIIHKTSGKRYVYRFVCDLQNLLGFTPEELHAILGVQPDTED
Method in brief: as §1

SPDEF = molecular target: T8, SPDEF (Homo sapiens, UniProt O95238 1-335); details: protein: recombinant; tags: N-terminal GST; dsDNA, one strand shown
T8 sequence: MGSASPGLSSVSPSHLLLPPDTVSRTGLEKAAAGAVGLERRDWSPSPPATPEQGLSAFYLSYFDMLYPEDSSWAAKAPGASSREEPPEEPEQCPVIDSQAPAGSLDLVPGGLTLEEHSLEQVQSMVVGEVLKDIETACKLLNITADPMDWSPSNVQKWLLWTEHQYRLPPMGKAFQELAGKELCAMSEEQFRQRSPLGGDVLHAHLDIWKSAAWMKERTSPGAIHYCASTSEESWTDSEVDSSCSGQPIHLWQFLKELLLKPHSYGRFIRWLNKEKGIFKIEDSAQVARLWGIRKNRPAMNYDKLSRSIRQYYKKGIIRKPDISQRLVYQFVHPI
Method in brief: as §1

ETV7 = molecular target: T9, ETV7 (Homo sapiens, UniProt Q9Y603 1-341); details: protein: recombinant; tags: N-terminal GST; dsDNA, one strand shown
T9 sequence: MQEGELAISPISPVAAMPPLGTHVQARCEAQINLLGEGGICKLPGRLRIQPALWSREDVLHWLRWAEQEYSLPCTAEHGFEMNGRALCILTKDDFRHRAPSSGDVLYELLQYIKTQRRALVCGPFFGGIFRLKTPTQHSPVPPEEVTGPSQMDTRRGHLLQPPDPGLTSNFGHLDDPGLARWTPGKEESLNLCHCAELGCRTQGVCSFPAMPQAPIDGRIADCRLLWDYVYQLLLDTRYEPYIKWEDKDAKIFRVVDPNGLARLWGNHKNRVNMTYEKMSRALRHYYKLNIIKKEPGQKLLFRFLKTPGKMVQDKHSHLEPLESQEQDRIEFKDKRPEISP
Method in brief: as §1

ELF5 = molecular target: T10, ELF5 (Homo sapiens, UniProt Q9UKW6-2 1-255); details: protein: recombinant; tags: N-terminal GST; dsDNA, one strand shown
T10 sequence: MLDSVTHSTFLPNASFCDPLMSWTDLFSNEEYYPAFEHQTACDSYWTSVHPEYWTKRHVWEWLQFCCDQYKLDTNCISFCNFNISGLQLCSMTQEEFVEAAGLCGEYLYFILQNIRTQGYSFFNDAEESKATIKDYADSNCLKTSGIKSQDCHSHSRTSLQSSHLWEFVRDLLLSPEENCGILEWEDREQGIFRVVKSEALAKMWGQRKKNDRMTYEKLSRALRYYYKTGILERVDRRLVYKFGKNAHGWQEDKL
Method in brief: as §1

ETV3 = molecular target: T11, ETV3 (Homo sapiens, UniProt P41162-2 1-143); details: protein: recombinant; tags: N-terminal GST; dsDNA, one strand shown
T11 sequence: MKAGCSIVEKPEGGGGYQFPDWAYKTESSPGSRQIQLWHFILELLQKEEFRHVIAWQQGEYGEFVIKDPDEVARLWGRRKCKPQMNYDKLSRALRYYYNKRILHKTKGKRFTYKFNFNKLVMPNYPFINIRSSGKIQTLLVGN
Method in brief: as §1

ETV6 = ETV6 (Homo sapiens, UniProt P41212 1-452); details: protein: recombinant; tags: N-terminal GST; dsDNA, one strand shown
Method in brief: as §1

CRX, sequence (O43186 whole entry): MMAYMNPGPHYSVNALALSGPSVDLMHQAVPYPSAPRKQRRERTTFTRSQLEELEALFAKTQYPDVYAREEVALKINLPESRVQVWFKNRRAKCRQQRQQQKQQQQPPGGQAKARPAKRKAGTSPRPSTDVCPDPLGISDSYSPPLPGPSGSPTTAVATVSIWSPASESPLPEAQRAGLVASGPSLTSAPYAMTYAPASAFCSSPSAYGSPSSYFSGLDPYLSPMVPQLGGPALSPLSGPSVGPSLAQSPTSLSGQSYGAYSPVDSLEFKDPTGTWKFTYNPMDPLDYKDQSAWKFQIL
ETV5, sequence (P41161 whole entry): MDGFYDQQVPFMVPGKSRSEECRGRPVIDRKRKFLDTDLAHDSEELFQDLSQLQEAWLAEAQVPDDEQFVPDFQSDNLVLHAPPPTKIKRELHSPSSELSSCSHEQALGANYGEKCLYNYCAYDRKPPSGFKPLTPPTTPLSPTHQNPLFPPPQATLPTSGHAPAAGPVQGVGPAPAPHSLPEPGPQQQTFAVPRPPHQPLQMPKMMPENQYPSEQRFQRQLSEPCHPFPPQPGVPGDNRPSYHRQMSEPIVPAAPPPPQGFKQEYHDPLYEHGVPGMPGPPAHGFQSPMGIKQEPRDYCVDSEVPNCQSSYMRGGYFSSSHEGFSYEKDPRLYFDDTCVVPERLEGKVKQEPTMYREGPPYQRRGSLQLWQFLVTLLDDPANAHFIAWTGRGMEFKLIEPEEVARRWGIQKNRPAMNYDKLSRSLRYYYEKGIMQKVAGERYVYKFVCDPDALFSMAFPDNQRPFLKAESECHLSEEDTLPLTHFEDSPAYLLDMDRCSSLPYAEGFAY
ELF4, sequence (Q99607 whole entry): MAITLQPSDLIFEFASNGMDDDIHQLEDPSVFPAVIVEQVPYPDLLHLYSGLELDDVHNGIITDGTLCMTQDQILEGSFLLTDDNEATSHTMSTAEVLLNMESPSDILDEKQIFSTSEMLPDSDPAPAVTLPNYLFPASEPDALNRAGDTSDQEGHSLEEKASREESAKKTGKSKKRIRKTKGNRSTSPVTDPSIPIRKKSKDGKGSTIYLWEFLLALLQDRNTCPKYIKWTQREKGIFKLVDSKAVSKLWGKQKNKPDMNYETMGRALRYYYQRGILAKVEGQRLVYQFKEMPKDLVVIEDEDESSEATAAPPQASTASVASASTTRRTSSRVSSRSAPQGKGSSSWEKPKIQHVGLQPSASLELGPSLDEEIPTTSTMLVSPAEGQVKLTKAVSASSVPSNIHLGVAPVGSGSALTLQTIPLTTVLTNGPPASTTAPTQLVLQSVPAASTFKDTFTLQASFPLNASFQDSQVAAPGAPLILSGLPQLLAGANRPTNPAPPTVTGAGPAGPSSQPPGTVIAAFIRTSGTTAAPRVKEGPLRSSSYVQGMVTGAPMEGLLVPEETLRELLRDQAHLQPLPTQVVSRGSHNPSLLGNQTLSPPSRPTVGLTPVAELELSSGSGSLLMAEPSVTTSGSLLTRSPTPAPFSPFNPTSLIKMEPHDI
HSF1, sequence (Q00613 whole entry): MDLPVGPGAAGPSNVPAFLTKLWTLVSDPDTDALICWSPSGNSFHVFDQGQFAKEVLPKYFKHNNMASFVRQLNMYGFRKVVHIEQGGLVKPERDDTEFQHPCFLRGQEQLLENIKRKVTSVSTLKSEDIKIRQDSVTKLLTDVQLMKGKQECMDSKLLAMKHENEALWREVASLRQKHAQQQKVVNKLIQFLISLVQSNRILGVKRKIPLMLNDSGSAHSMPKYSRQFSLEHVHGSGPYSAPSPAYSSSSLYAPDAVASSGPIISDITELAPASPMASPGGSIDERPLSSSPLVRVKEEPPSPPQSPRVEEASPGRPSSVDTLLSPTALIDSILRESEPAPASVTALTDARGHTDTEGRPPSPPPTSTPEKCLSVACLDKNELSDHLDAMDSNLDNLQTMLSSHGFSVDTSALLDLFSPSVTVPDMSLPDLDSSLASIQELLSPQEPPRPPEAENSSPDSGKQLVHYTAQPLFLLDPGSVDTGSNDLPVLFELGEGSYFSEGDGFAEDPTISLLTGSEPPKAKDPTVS
ETV1, sequence (P50549 whole entry): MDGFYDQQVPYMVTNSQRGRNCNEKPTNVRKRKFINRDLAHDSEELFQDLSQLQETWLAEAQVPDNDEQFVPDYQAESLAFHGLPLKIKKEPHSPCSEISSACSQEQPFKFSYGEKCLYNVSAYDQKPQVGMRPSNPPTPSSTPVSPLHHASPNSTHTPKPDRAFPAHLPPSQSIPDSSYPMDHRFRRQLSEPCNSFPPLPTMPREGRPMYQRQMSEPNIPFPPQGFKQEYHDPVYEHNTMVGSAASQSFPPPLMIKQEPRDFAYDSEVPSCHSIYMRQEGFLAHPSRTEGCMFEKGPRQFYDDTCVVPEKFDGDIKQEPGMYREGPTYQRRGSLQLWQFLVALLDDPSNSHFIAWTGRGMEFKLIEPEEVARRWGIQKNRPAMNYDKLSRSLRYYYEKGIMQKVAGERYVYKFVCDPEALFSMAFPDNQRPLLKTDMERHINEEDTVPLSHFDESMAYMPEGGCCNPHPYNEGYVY
ETV6, sequence (P41212 whole entry): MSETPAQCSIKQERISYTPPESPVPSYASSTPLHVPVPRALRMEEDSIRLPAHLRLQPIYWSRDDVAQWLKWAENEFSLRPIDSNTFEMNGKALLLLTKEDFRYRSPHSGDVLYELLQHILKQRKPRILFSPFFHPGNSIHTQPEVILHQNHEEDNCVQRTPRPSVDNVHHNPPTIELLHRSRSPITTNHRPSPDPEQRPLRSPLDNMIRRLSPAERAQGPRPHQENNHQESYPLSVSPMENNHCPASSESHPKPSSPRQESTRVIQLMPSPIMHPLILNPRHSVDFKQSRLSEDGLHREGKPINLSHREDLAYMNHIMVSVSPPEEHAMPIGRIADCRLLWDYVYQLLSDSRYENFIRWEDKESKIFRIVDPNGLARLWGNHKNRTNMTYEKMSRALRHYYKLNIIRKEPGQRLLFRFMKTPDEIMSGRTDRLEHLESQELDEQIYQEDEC

CCACGA was tested, and the binding signal (FEV) was 1.11 fold enrichment (6-mer frequency, TF over GST control), the binding signal (ETV5) was 1.02 fold enrichment (6-mer frequency, TF over GST control) and the binding signal (HSF1) was 1.12 fold enrichment (6-mer frequency, TF over GST control). For the same sequence, the binding signal (SPIC) was 1.17 fold enrichment (6-mer frequency, TF over GST control), the binding signal (ELF4) was 1.1 fold enrichment (6-mer frequency, TF over GST control) and the binding signal (ELK4) was 1.18 fold enrichment (6-mer frequency, TF over GST control). The binding signal (ETV2) was 1.09 fold enrichment (6-mer frequency, TF over GST control), the binding signal (CRX) was 1 fold enrichment (6-mer frequency, TF over GST control) and the binding signal (ETV1) was 1.02 fold enrichment (6-mer frequency, TF over GST control). For the same sequence, the binding signal (ERF) was 1.04 fold enrichment (6-mer frequency, TF over GST control), the binding signal (ETV3L) was 1.09 fold enrichment (6-mer frequency, TF over GST control) and the binding signal (ETS2) was 1.08 fold enrichment (6-mer frequency, TF over GST control). The binding signal (SPDEF) was 1.03 fold enrichment (6-mer frequency, TF over GST control), the binding signal (ETV7) was 1.17 fold enrichment (6-mer frequency, TF over GST control) and the binding signal (ELF5) was 1.01 fold enrichment (6-mer frequency, TF over GST control). The binding signal (ETV3) was 1.02 fold enrichment (6-mer frequency, TF over GST control) and the binding signal (ETV6) was 1.01 fold enrichment (6-mer frequency, TF over GST control).
